Data reported in PubChem BioAssay (Tox21).
Activity calls are given as the source filed them. Calls follow the shape of the dose curve; as a rule, active = well fitted curve in the direction sought with a large enough effect in the repeat runs; inconclusive = weak or mixed curves; inactive = flat fitted curve, though single readings scatter.

experiment: qHTS assay to test for compound auto fluorescence at 590 nm (red) in HEK293 cell free culture (AID 720683); conditions: cell-free medium autofluorescence, Ex540/Em590 red; series mostly up to 91.3 µM
From the text: U.S. Tox21 Program National Center for Advancing Translational Sciences [NCATS] NIH Chemical Genomics Center [NCGC] U.S. Environmental Protection Agency [EPA] National Institutes of Environmental Health Sciences [NIEHS] National Toxicology Program [NTP] U.S. Food and Drug Administration [FDA] Tox21 Assay Overview: Compound auto fluorescence often interferes with screening of the compound library against various biological targets and signaling pathways. Some of these compounds may have fluorophoric properties. Such properties may interfere with the assay outputs resulting in false positives and/or negatives. To decrease such complications and ensure the compound activities are relevant in terms of biological response, the Tox21 10K compound library was screened for auto fluorescence. From the fluorophores used as reporter signals in our screening assays, the auto fluorescence equivalencies of compounds against three fluorophores have been evaluated: Triamterene, Fluorescein and Rose Bengal sodium for blue, green and red fluorescence, respectively. The fluorescence intensities were measured using Excitation/Emission wavelengths at 405/460nm, 485/535nm and 540/590nm for blue, green and red labels, respectively. This assay includes the red fluorescence data.
Tox21 Assay Protocol Summary: 5 uL of culture medium (DMEM containing 10% FBS) per well was dispensed into black wall/clear bottom 1536-well plates using a Multidrop Combi Dispenser (ThermoFisher Scientific, Waltham, MA). After 23 nL compound or DMSO vehicle was transferred into assay plate by a pintool work station (Kalypsys, San Diego, CA), fluorescence intensities in the assay plates were measured by an Envision (PerkinElmer, Shelton, CT) plate reader using three labels for measuring blue, green and red fluorescence at […] 460, 535 and 590nm respectively.

Structure (SMILES) | outcome
CCN(CC)c1ccccc1 | inactive
O=C(NC(=O)c1c(F)cccc1F)Nc1cc(Cl)c(OC(F)(F)C(F)C(F)(F)F)cc1Cl (stereo not given) | inactive
BrCCBr | inactive
CN(C)[C@@H]1C(=O)C(C(N)=O)=C(O)[C@@]2(O)C(=O)C3=C(O)c4c(O)cccc4[C@@](C)(O)[C@H]3C[C@@H]12 | inactive
CC(C)N1C(=O)c2ccccc2NS1(=O)=O | inactive
O=S(=O)(c1ccc(O)cc1)c1ccc(O)cc1 | inactive
C1CN2CCN1CC2 | inactive
CN1C(=O)CN=C(c2ccccc2)c2cc(Cl)ccc21 | inactive
CN=C=S | inactive
CN(C)N=O | inactive
OCCN(CCO)CCO | inactive
CC(C)OC(=O)Nc1cccc(Cl)c1 | inactive
C#CC(C)(C)NC(=O)c1cc(Cl)cc(Cl)c1 | inactive
O=C1CCCN1 | inactive
CCCCN(CCCC)SN(C)C(=O)Oc1cccc2c1OC(C)(C)C2 | inactive
CCCCCCCCCl | inactive
CN(N=O)c1ccccc1 | inactive
CCOP(=S)(OCC)Oc1cnc2ccccc2n1 | inactive
c1ccc(OP(Oc2ccccc2)Oc2ccccc2)cc1 | inactive
O=[N+]([O-])c1ccc(Oc2ccc(Cl)cc2Cl)cc1 | inactive

Structure (SMILES) | outcome
CC(C)(C)OOC(=O)c1ccccc1 | inactive
Clc1ccc(Cl)cc1 | inactive
C=CCO | inactive
CCNc1nc(NC(C)C)nc(SC)n1 | inactive
Cn1cc(-c2ccccc2)c(=O)c(-c2cccc(C(F)(F)F)c2)c1 | inactive
CCOP(=S)(OCC)SCCSCC | inactive
c1ccc2c(c1)Oc1ccccc1O2 | inactive
C=C(C)CCl | inactive
CCCN(CCC)c1c([N+](=O)[O-])cc(C(F)(F)F)cc1[N+](=O)[O-] | inactive
C=CC(N)=O | inactive
O=c1[nH]c(=O)[nH]c(=O)[nH]1 | inactive
CCCCCCCCCCCC#N | inactive
COCCl | inactive
O=NN1CCCC1 | inactive
O=[N+]([O-])c1ccc([As](=O)(O)O)cc1 | inactive
[O-][Cl+2]([O-])O | inactive
CC(C)(Cl)Cl | inactive
CC(C)=C[C@@H]1[C@@H](C(=O)OCc2coc(Cc3ccccc3)c2)C1(C)C | inactive
COC(=O)NC(=S)Nc1ccccc1NC(=S)NC(=O)OC | inactive
Cc1ccc(N)cc1N | inactive
